# Source: PubChem BioAssay AID624156 (Broad Institute, 2012)
# Hit rate of the full screen: of about 46,000 compounds, about 900 (2%) were called active. Another 1% or so got no clear call; they are omitted. The full list was thinned out, with actives kept by preference. A number with no mark means an inactive call. No stated cut-off is given here; in the data, active means ROS induction above about 79% (passing the limit was not always enough); inconclusive means no clear call, values can overlap the other calls.
# Test: ROS inducers in U2OS cancer cells, primary screen, cell-based, H2DCF-DA fluorescence (AID 624156);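 further: 0% = DMSO vehicle median and 100% = reference compound median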
# Details: at 10 µM, hits give high values
row,Structure (SMILES),ROS induction (% of piperlongumine)
1,C[C@H]1CN([C@@H](C)CO)C(=O)c2cc(NC(=O)Cc3cn(C)c4ccccc34)ccc2O[C@@H]1CN(C)Cc1ccc(Cl)c(Cl)c1,118% (active)
2,O=C(Oc1c(Br)cc(Br)c2cccnc12)N1CCOCC1,3.35%
3,CNC[C@@H]1Oc2c(NC(=O)Nc3ccccc3)cccc2C(=O)N([C@@H](C)CO)C[C@@H]1C,-4.47%
4,C[C@@H]1CN([C@H](C)CO)C(=O)c2cc(NS(=O)(=O)c3cccs3)ccc2O[C@H]1CN(C)Cc1ccncc1,26%
5,CC(=NCc1ccco1)C1=C(O)c2ccccc2C1=O,146% (active)
6,Cc1noc(C)c1NC(=O)N(C)C[C@@H]1Oc2ccc(NC(=O)Nc3ccc(C(F)(F)F)cc3)cc2C(=O)N([C@H](C)CO)C[C@@H]1C,-6.13%
7,O=C(NC1CCCCCCC1)c1cccs1,-3.89%
8,O=C1O[C@@H](c2ccccc2)[C@@H](c2ccccc2)N2[C@@H](c3ccc(OCCO)cc3)[C@]3(C(=O)Nc4ccc(C#CCCO)cc43)[C@@H](C(=O)O)[C@H]12,0.895%
9,COc1ccc(/C=C(/NC(=O)c2ccccc2)C(=O)N2CC3(C)CC2CC(C)(C)C3)cc1 (stereo unspecified),1.8%
10,O=C(COC(=O)c1cc2ccccc2cc1O)c1ccc(OCc2ccccc2)cc1,6.42%
11,COc1ccc(C=Nc2ccc(C(C)(C)C)cc2)cc1,-6.06%
12,Cc1cccc(NC(=S)N2CCn3cccc3C2c2cccs2)c1 (stereo unspecified),-3.68%
13,COC(=O)C(CC#Cc1ccc2c(c1)[C@]1(C(=O)N2)[C@H](c2ccccc2OCCO)N2[C@H](c3ccccc3)[C@H](c3ccccc3)OC(=O)[C@H]2[C@@H]1C(N)=O)C(=O)OC,447% (active)
14,Cc1ccc(Nc2cc(C(=O)NCC3CCCO3)c3ccccc3n2)cc1C (stereo unspecified),1.21%
15,CN(C)c1ccc(/C=C(\C#N)S(=O)(=O)c2ccccc2)cc1C#N,-4.92%
16,COc1ccc(OC)c(NC(=O)CSc2n[nH]c(-c3ccncc3)n2)c1,148% (active)
17,C[C@H]1CN([C@@H](C)CO)C(=O)Cc2cc(NS(=O)(=O)c3cccs3)ccc2O[C@H]1CN(C)Cc1ccncc1,-8.79%
18,C[C@@H]1CN([C@H](C)CO)C(=O)Cc2cc(NS(=O)(=O)c3cccs3)ccc2O[C@@H]1CN(C)Cc1ccc(C(=O)O)cc1,11.6%
19,CC1CC(NC(=S)N(C)C)CC(C)(C)C1 (stereo unspecified),-10.5%
20,C[C@@H]1CN([C@H](C)CO)C(=O)Cc2cc(NC(=O)Cc3ccccc3)ccc2O[C@H]1CN(C)Cc1ccc(Oc2ccccc2)cc1,58.8%
21,C=CCNC(=O)[C@H]1[C@@H]2C(=O)O[C@@H](c3ccccc3)[C@@H](c3ccccc3)N2[C@@H](c2ccccc2OCCO)[C@]12C(=O)N(C(=O)OCCOC)c1ccc(C#Cc3ccc(OC)cc3)cc12,15.7%
22,C[C@@H]1CCCCO[C@H](CN(C)Cc2ccncc2)[C@@H](C)CN([C@H](C)CO)C(=O)c2cc(NS(C)(=O)=O)ccc2O1,-7.81%

row,Structure (SMILES),ROS induction (% of piperlongumine)
1,C[C@H](CO)N1C[C@H](C)[C@H](CN(C)C(=O)Nc2ccc3c(c2)OCO3)Oc2ncc(Br)cc2C1=O,2.65%
2,O=C(c1cncc(NS(=O)(=O)c2ccc(Cl)cc2)c1)N1CCN(Cc2ccccc2)CC1,41.7%
3,C[C@H](CO)N1C[C@H](C)[C@H](CN(C)C(=O)Nc2ccc(C(F)(F)F)cc2)Oc2ccc(NC(=O)Nc3ccccc3)cc2C1=O,84% (active)
4,C[C@H]1CN([C@@H](C)CO)C(=O)Cc2cc(NS(=O)(=O)c3cccs3)ccc2O[C@@H]1CN(C)Cc1ccc(Oc2ccccc2)cc1,92.6% (active)
5,CCOc1ccc2c(=O)c(Oc3ccccc3Br)coc2c1,0.931%
6,C[C@H](CO)N1C[C@H](C)[C@H](CN(C)C(=O)Nc2ccc(C(F)(F)F)cc2)Oc2ccc(NS(=O)(=O)c3cn(C)cn3)cc2CC1=O,125% (active)
7,C=CCn1c(SCc2nnc(SCC(=O)c3ccc(Cl)cc3)o2)nnc1-c1ccccc1,-1.34%
8,c1ccc(Nc2ncnc3sc(-c4ccccc4)cc23)cc1,130% (active)
9,Cc1ccc(S(=O)(=O)N(C)C[C@H]2Oc3ccc(NC(=O)Cc4cn(C)c5ccccc45)cc3CC(=O)N([C@@H](C)CO)C[C@H]2C)cc1,109% (active)
10,Cc1noc(C)c1NC(=O)Nc1ccc2c(c1)C(=O)N([C@H](C)CO)C[C@@H](C)[C@H](CN(C)Cc1ccncc1)O2,-4.05%
11,O=C(CSc1n[nH]c(-c2ccncc2)n1)Nc1ccccc1F,-7%
12,CCN(Cc1ccccc1)S(=O)(=O)c1cc(Cl)ccc1Cl,29.9%
13,COc1ccc(C#Cc2ccc3c(c2)[C@]2(C(=O)N3)[C@H](c3ccccc3OCCO)N3[C@H](c4ccccc4)[C@H](c4ccccc4)OC(=O)[C@H]3[C@@H]2C(=O)N2CCCCCCC2)cc1,-14.4%
14,COC(=O)[C@]1(Cc2ccccc2CN=[N+]=[N-])N=C(c2ccc(OCCCO)cc2)O[C@@H]1c1ccccc1CN=[N+]=[N-],86.1% (active)
15,COc1cccc(CNC(=O)CCn2nc(-c3ccccc3)ccc2=O)c1,-6.11%
16,c1ccc(Cc2nc3c4c5c(sc4ncn3n2)CCCC5)cc1,20.6%
17,CC(C)NC(=O)N(C)C[C@H]1Oc2ccc(NS(=O)(=O)c3cn(C)cn3)cc2CC(=O)N([C@@H](C)CO)C[C@H]1C,1.5%
18,CCC/C=C/C(=O)OC1C(O)C23C(O)OC4(CCC5C6(C)CCC(OC7OC(C(=O)O)C(O)C(OC8OC(CO)C(O)C(O)C8OC8OC(C)C(O)C(O)C8OC8OCC(O)C(O)C8O)C7OC7OC(CO)C(O)C(O)C7O)C(C)(C)C6CCC5(C)C4(C)CC2OC(C)=O)C3CC1(C)C (stereo unspecified),-31.6%
19,NS(=O)(=O)c1ccc(CCNC2=CC(=O)OC23CCCCC3)cc1,-9.03%
20,CCOC(=O)c1c(C)n(C)c2ccccc12,-3.38%
21,CCCC(O)C#Cc1cnc2c(c1)C(=O)N([C@H](C)CO)C[C@H](C)[C@H](CN(C)S(=O)(=O)c1ccc(C#N)cc1)O2 (stereo partly specified),-0.235%
22,CC1CCN(S(=O)(=O)c2ccc(Cl)c(C(=O)Nc3ccccc3[N+](=O)[O-])c2)CC1,-11.1%

row,Structure (SMILES),ROS induction (% of piperlongumine)
1,C[C@@H]1CN([C@H](C)CO)C(=O)Cc2cc(NC(=O)Nc3ccccc3)ccc2O[C@H]1CN(C)Cc1ccc(Cl)c(Cl)c1,13.3%
2,[N-]=[N+]=Nc1ccccc1C[C@@]1(C(=O)NCc2ccccc2)N=C(c2ccc(OCCCO)cc2)O[C@@H]1c1ccccc1,30.8%
3,CC(C)c1ccc(N2C(=O)CSCC2(C(=O)NC2CCCCC2)c2ccc(Cl)cc2)cc1 (stereo unspecified),-3.88%
4,C[C@H](CO)N1C[C@H](C)[C@H](CN(C)C(=O)Nc2ccc(F)cc2)Oc2ncc(-c3cc4ccccc4o3)cc2C1=O,130% (active)
5,C=C1C(=O)O[C@H]2C3=C(C)C[C@H](OC(C)=O)C[C@]3(C)CC[C@@H]12,210% (active)
6,COC(=O)/C=C1\SC(=NC(=O)c2ccc(F)cc2)NC1=O,1.03%
7,C=CCn1c2ccccc2c2nnc(SCC(=O)N3c4ccccc4Sc4ccccc43)nc21,11.2%
8,Cc1noc(C)c1NC(=O)Nc1ccc2c(c1)CC(=O)N([C@H](C)CO)C[C@@H](C)[C@@H](CN(C)Cc1ccc(C(F)(F)F)cc1)O2,6.6%
9,Cc1ccc(Nc2nc(C)cc(C)c2C(N)=O)cc1,19.7%
10,COCCOC(=O)N1C(=O)[C@@]2(c3cc(C#CCNC(N)=O)ccc31)[C@H](C(=O)N1CCN(c3ncccn3)CC1)[C@H]1C(=O)O[C@H](c3ccccc3)[C@H](c3ccccc3)N1[C@@H]2c1ccccc1OCCO,19.5%
11,CCCC(O)C#Cc1cnc2c(c1)C(=O)N([C@H](C)CO)C[C@H](C)[C@H](CN(C)Cc1ccc(F)cc1)O2 (stereo partly specified),94.3% (active)
12,O=C(Nc1ccc(-n2nncc2-c2ccccc2)cc1)c1ccc(S(=O)(=O)N2CCCCC2)cc1,51.9%
13,S=C(NCCc1ccc(Cl)cc1)Nc1ccccc1,-13.7%
14,Cn1c(COc2ccc(C(C)(C)c3ccccc3)cc2)n[nH]c1=S,-8.56%
15,COC(=O)C1=C(N)Oc2cc(C)oc(=O)c2C1c1cccnc1 (stereo unspecified),69.7%
16,CCOC(=O)c1nnn2c1nc(N1CCN(c3ccccc3)CC1)c1ccccc12,155% (active)
17,C[C@@H]1CN([C@@H](C)CO)C(=O)c2cc(NC(=O)C3CC3)ccc2O[C@H]1CN(C)C,-0.632%
18,O=C(NCc1cccnc1)c1cnn2c(C(F)F)cc(-c3ccccc3)nc12,170% (active)
19,CNC(=O)CN1C(=O)c2ccccc2S1(=O)=O,3.08%
20,COC(=O)C1=C[C@@H](O)[C@@H](O)[C@H](O[C@@H]2O[C@H](CO)[C@@H](O)[C@H](O)[C@H]2OC(=O)/C=C/c2ccccc2)C1,-5.34%
21,Cc1nnc(SCc2cc(=O)[nH]c(N3CCN(Cc4ccccc4)CC3)n2)s1,-2.67%
22,Cc1ccc(S(=O)(=O)N(C)C[C@@H]2Oc3ccc(NC(=O)Cn4cnnn4)cc3CC(=O)N([C@H](C)CO)C[C@H]2C)cc1,101% (active)

row,Structure (SMILES),ROS induction (% of piperlongumine)
1,CC(C)NC(=O)c1ccc2c(c1)N(Cc1ccccc1)C(=O)CS2,-7.88%
2,COc1ccc(NS(=O)(=O)c2ccc3c4c(cccc24)C(=O)S3)cc1,35.7%
3,C[C@@H]1CCCCO[C@H](CN(C)S(=O)(=O)c2cccs2)[C@@H](C)CN([C@H](C)CO)C(=O)c2cc(NC(=O)Nc3ccccc3)ccc2O1,37.3%
4,O=C(CSc1nc2c(sc3ccccc32)c(=O)n1Cc1ccccc1)NCCC1=CCCCC1,-2.88%
5,N#CCC(=O)N(Cc1ccccc1)C(=O)Nc1cccc(F)c1,-15.5%
6,COc1ccc(CN(C)C[C@H]2Oc3ccc(NC(=O)Cc4ccccc4)cc3CC(=O)N([C@@H](C)CO)C[C@@H]2C)cc1,65.1%
7,COc1ccc(-c2cc(C(F)(F)F)nc(SCCC(=O)N(C)c3ccccc3)n2)cc1,33.5%
8,C[C@H](CO)N1C[C@H](C)[C@H](CN(C)Cc2ccccc2)Oc2ncc(-c3ccccc3)cc2C1=O,3.81%
9,Cn1nnc(NC(=O)COc2ccc(Cl)cc2Cl)n1,-1.96%
10,COC(=O)c1ccc(NCc2cc(O)ccc2O)cc1,10.2%
11,O=C1N(CCS(=O)(=O)c2ccccc2)Cc2ccccc2[C@H]2OC(c3ccc(OCCCO)cc3)=N[C@@]12CCS(=O)(=O)c1ccccc1,141% (active)
12,CCOC(=O)N1CCC(NC(=O)NCc2noc3ccccc23)CC1,-11.6%
13,C[C@@H]1CN([C@@H](C)CO)C(=O)c2cccc(NC(=O)C3CC3)c2O[C@@H]1CN(C)Cc1ccccc1,-2.71%
14,C[C@H](CO)N1C[C@H](C)[C@@H](CN(C)C(=O)Nc2ccc3c(c2)OCO3)Oc2c(cccc2N(C)C)C1=O,6.93%
15,CNC[C@H]1Oc2ccc(NS(=O)(=O)c3cn(C)cn3)cc2C(=O)N([C@@H](C)CO)C[C@@H]1C,5.85%
16,C=C1C(=O)O[C@@H]2[C@H]3C(CO)=CC(=O)C3=C(C)C[C@H](OC(=O)Cc3ccc(O)cc3)[C@@H]12,205% (active)
17,O=[N+]([O-])c1ccc(NCCNc2nc3ccccc3nc2N2CCOCC2)cc1,61%
18,COc1ccc(CNCC2(c3ccccc3)CCCC2)cc1,4.91%
19,CCc1cccc(O[C@@H]2O[C@@H]3COC(c4ccccc4)O[C@H]3[C@H](O)[C@H]2NC(C)=O)c1 (stereo partly specified),-15.2%
20,COc1ccc(S(=O)(=O)N(C)C)cc1,-6.36%
